Source: PubChem BioAssay (NCI)
This is part of a sample that, as a whole, favours compounds with a hit. Of some 83,000 tested, about 20% had one in any assay.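 Growth was measured after 48 h exposure to one concentration of compound in 96-well plates. Values under 10 count as active.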 The source made the active and inactive calls.

Test system: HL-60(TB) leukemia
Experiment: NCI-60 one-dose screen, 48 h (100 = growth as untreated, 0 = no growth, -100 = all killed)
Conditions: 10 µM unless noted

| SMILES | growth |
| --- | --- |
| O=C(Nc1ncc(Cc2cc(C(F)(F)F)ccc2Cl)s1)C(=S)N1CCOCC1 | 98.1% (inactive) |
| NCCn1cc(-c2nc(-c3c[nH]c4ncccc34)cs2)c2ccccc21 | 78.2% (inactive) |
| COc1ccc(-c2cncn2-c2ccc(-c3nc4cc(OC)c(OC)c(OC)c4s3)cc2)cc1N | 27.8% (inactive) |
| Cc1ccc(-c2nn(-c3ccccc3)cc2C=C2C(=O)ON=C2C(C)C)cc1 | -37.7% (active) |
| COc1ccc(/C=N/OCC(O)CNCc2ccccc2)cc1OC1CCCC1 (stereo not given) | 105% (inactive) |
| O=C(Nc1ccc(Cl)cc1)c1cc2c(cc1O)[nH]c1ccccc12 | -24.5% (active) |
| Oc1ccc2c(c1)CCc1ccccc1-2 | 103% (inactive) |
| C/C(=N\NC(=O)CC#N)c1cc2cc(Cl)ccc2o1 | 99.4% (inactive) |
| N=C(N)c1ccc(-c2ccc(-c3ccc(Cl)c(Cl)c3)o2)nc1 | 15.1% (inactive) |
| Cc1ccc(C(=O)Nc2cccc(C#Cc3cccc4[nH]nc(N)c34)c2)cc1C(F)(F)F | 19.2% (inactive) |
| CC1=CC(=O)C=CC1=Nc1ccc(N(C)C)cc1 | -1.75% (active) |
| CN(C)c1ccc(C#Cc2c(F)cccc2Cl)cc1 | 79% (inactive) |
| COc1cnc2c(c1)C(=O)c1c-2n(CCCNC2=NCCS2)c(=O)c2cc(Cl)ccc12 | -63.8% (active) |
| COc1ccc(-c2nsc3c2NC(=O)CC3c2cccc(F)c2)cc1 (stereo not given) | 39.2% (inactive) |
| Cc1cc(C)c2c(=O)[nH]c(SCC(=O)Nc3cccc(S(=O)(=O)N(C)C)c3)nc2n1 | 97.2% (inactive) |
| COc1cccc(Cc2nn3cc(-c4ccccc4)nc3s2)c1 | 69.9% (inactive) |
| CC(=O)OCC1SC(OC(C)=O)C(NC(=O)/C=C/CCl)C(OC(C)=O)C1OC(C)=O (stereo not given) | 79.9% (inactive) |
| Cc1c(CC(=O)Nc2ccccc2)nnn1-c1ccccc1 | 99.3% (inactive) |
| Nc1nc(N)c(N=Nc2c(Br)cc(S(N)(=O)=O)cc2Br)c(N)n1 | 105% (inactive) |
| CCSC1=CC(=O)c2ccccc2C1=O | 50.9% (inactive) |

| SMILES | growth |
| --- | --- |
| Nc1ccc2ccccc2c1-c1c(N)ccc2ccccc12 | 2.94% (active) |
| Clc1ccc(-c2n[nH]c3c2Cc2ccccc2-3)cc1Cl | 100% (inactive) |
| O=C(N/N=C\c1ccccc1S(=O)(=O)O)N/N=C/c1ccccc1S(=O)(=O)O | 91.7% (inactive) |
| CCOC(=O)C1=C(C)c2ccc(OC)c(OC)c2C1 | 106% (inactive) |
| O=C(O)CNC(=O)CN1C(=O)c2ccccc2C1=O | 90.7% (inactive) |
| O=C(Nc1cccc(-n2ccc3c(NC(=O)c4ccccc4)nccc32)c1)Nc1cc(C(F)(F)F)cc(C(F)(F)F)c1 | -17.6% (active) |
| CCOC(=O)c1c(C)cc(=O)oc1C | 105% (inactive) |
| CCC(O)CC(CC)CO (stereo not given) | 94.2% (inactive) |
| O=C(NOC1OC(CO)C(O)C(O)C1O)Nc1ccccc1 (stereo not given) | 74.5% (inactive) |
| CCCCOc1nc2ccccc2cc1C1CNC(=O)c2ccccc2N1 (stereo not given) | -8.72% (active) |
| COc1cc(C2=NN(C(C)=O)C(c3cc(OC)c(OC)c(OC)c3)C2)ccc1O (stereo not given) | -37.6% (active) |
| CCCCCCCCCCCCCCCCCCOc1ccccc1CCCOP(=O)(O)OCC[N+](C)(C)C | 21.9% (inactive) |
| CCN1CCN(C(=O)[C@]23CC[C@@H](C)[C@H](C)[C@@H]2C2=CC[C@@H]4[C@@]5(C)C/C(=C/c6cccnc6)C(=O)C(C)(C)[C@@H]5CC[C@@]4(C)[C@]2(C)CC3)CC1 | -38.2% (active) |
| Clc1ccc2c(c1)-c1ccccc1C1=NCCN12 | 38.1% (inactive) |
| CCCCCCOC(=O)CC1=C(C)/C(=C/c2[nH]c(-c3ccc[nH]3)cc2OC)N=C1C | -42.7% (active) |
| NC(=O)c1ccc(NC(=O)c2oc3ccccc3c2-c2cnn(-c3ccccc3)c2)cc1 | 98.4% [50 µM] (inactive) |
| COc1cccc(-c2nc(-c3ccc(N)cc3)co2)c1 | 52.9% (inactive) |
| Nc1c(C(=O)NC2CCCCC2)sc2nc3c(cc12)C(=O)CCC3 | 95.2% (inactive) |
| O=Cc1cc2ccccc2nc1Oc1ccc(C(F)(F)F)cc1 | 92% (inactive) |
| Cc1cc(N/N=C/c2nc(-c3ccc(Cl)cc3)oc2C)c2cc(Br)ccc2n1 | 59% (inactive) |
